From PubChem BioAssay AID1851 (National Center for Advancing Translational Sciences (NCATS), 2009)
In all, about 16,000 compounds went through this assay and about 5,100 (32%) were called active. Inconclusive results (about 25%) are left out. Calls follow the shape of the dose curve; as a rule, active = well fitted curve in the direction sought with a large enough effect; inconclusive = small, poorly fitted or top-dose-only effect, or effect the other way; inactive = no such curve, though single readings can be large or run the other way. The list shows a part of the results.

Target: Cytochrome P450 3A4 (Homo sapiens) (UniProt P08684)
Sequence (P08684 whole entry, looked up): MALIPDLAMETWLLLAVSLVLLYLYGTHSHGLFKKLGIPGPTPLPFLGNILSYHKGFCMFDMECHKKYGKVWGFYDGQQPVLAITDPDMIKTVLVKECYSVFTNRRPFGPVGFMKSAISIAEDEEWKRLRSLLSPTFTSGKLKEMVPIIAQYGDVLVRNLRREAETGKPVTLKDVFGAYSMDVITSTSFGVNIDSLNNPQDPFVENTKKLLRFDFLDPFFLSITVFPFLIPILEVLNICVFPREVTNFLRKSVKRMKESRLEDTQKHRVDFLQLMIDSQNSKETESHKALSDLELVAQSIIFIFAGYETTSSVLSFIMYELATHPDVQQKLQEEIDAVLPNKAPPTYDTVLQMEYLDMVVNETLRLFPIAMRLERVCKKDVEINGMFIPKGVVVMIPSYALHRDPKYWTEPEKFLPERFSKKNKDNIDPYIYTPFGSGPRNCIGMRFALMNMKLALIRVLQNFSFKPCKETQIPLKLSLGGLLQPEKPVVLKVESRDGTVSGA
Experiment: Cytochrome panel assay with activity outcomes
Settings: recombinant CYP, pro-luciferin dealkylation, luminescence, p450-cyp3a4; series mostly up to 57.1 µM; activity, negative = inhibition: at the top concentration
% is scaled to controls: 0 for no effect and ±100 for the full control effect.

| Structure (SMILES) | activity, negative = inhibition | AC50 |
| --- | --- | --- |
| O=C(CNC(=O)c1ccc([N+](=O)[O-])cc1)c1ccccc1 | 0.889% (inactive) | – |
| CC(C)NC(=O)N1CC2(CCN(C(=O)c3ccco3)CC2)C1 | -0.152% (inactive) | – |
| CC(Sc1nc(-c2ccccc2)cc(C(F)(F)F)n1)C(=O)N1CCCCC1 (centres undefined) | – | 7.08 µM (active) |
| CSc1nsc(SC)c1NC(=O)OCc1ccccc1 | – | 22.4 µM (active) |
| CS(=O)(=O)Nc1cccc(-c2cncnc2NCc2cccnc2)c1 | – | 1 µM (active) |
| CC(C)C(=O)C(C)(C)CCc1ccccn1 | -11% [at 11.4 µM] (inactive) | – |
| COc1ccc(C(=O)c2cnc3ccccc3c2-c2ccccc2)cc1 | – | 12.6 µM (active) |
| COC(=O)[C@@]1(Cc2ccccc2)[C@@H]2C(=CC(=O)[C@H]2CC(=O)C(=O)N(C)C)CN1C(=O)c1ccccc1 | – | 7.94 µM (active) |
| CCC1(C)Nc2ccccc2C(=O)N1O (centres undefined) | 8.28% (inactive) | – |
| c1ccc2c(c1)ncn2Cc1nnc2sc(-c3ccc4c(c3)OCO4)nn12 | – | 2.24 µM (active) |
| COc1cc(C2C(C#N)=C(N)N(c3sc4c(c3C#N)CCCC4)C3=C2C(=O)CC(C)(C)C3)cc(OC)c1OC (centres undefined) | – | 0.501 µM (active) |
| CCOc1cc(NC(=S)NCC2CCCO2)c(OCC)cc1NC(=O)c1ccccc1C (centres undefined) | – | 12.6 µM (active) |
| O=C(c1cccc(F)c1)N1CCC2(CC1)CN(c1ccncc1)C2 | 22.2% (inactive) | – |
| NC(=O)c1ccccc1-c1nc(-n2ccnc2)c2ccccc2n1 | – | 3.98 µM (active) |
| CN1/C(=C\C(=O)COC(=O)Cn2nnc(-c3ccccc3)n2)C(C)(C)c2ccccc21 | – | 14.1 µM (active) |
| CC1CCN(c2ccccc2NC(=S)NC(=O)c2cccs2)CC1 | – | 15.8 µM (active) |
| O=C(COc1ccccc1-c1ccccc1)N/N=C/c1cccc2ccccc12 | 1.08% [at 2.29 µM] (inactive) | – |
| CC(C)NC1(C(N)=O)CCN(Cc2ccccc2)CC1 | -7.69% [at 11.4 µM] (inactive) | – |
| CO[C@H]1COC(=O)C/C=C\[C@@H](C)[C@H](OC)COC(=O)[C@H]2CCCN2C(=O)C/C=C\[C@@H]1C | -29.5% [at 11.4 µM] (inactive) | – |
| Cc1nc(S(=O)(=O)N(C)c2ccccc2)c(C#N)c(C)c1Cl | -23.4% (inactive) | – |
| CCCCOC(=O)c1ccc(O)cc1 | -25.7% [at 25.6 µM] (inactive) | – |
| O=C1[C@@H]2[C@H]3[C@H](O)[C@H](O)C/C(=N/OCc4ccccc4)[C@@H]3CC[C@H]2C(=O)N1c1ccc(F)cc1F | -19.6% [at 11.4 µM] (inactive) | – |
| CCOc1ccccc1NC(=O)CSc1nnc(-c2cnccn2)n1C | – | 8.91 µM (active) |
| Cc1[nH]n(-c2ccc(S(=O)(=O)O)cc2)c(=O)c1N=Nc1ccccc1 | 1.46% [at 11.4 µM] (inactive) | – |
| Cc1cc(=O)[nH]c(-n2[nH]c(C)cc2=O)n1 | -20% (inactive) | – |

| Structure (SMILES) | activity, negative = inhibition | AC50 |
| --- | --- | --- |
| O=C(O)c1cc2ccccc2c(S(=O)(=O)O)c1O | 1.86% [at 11.4 µM] (inactive) | – |
| CN1CCN(c2ncc3nc(-c4ccccc4)c(=O)n(C)c3n2)CC1 | 16% (inactive) | – |
| O=C(O)[C@H]1C[C@@H](CP(=O)(O)O)CCN1 | 8.39% (inactive) | – |
| O=C(O)/C=C\[C@H](O)c1ccc(Cl)cc1 | 2.09% (inactive) | – |
| Cc1nnc(NS(=O)(=O)c2ccc(N)cc2)s1 | -9.45% [at 25.6 µM] (inactive) | – |
| Cc1ccc(-c2nn3c(C)nnc3c3ccccc23)cc1S(=O)(=O)NCCN1CCOCC1 | – | 8.91 µM (active) |
| Cc1ccc2oc(-c3cccc(NC(=S)NC(=O)/C=C/c4ccco4)c3)nc2c1 | – | 1 µM (active) |
| Cc1scc(C(=O)NNC(=S)NCC2CCCO2)c1C (centres undefined) | -19.7% (inactive) | – |
| COc1ccc(CNc2ccnc(-c3cccnc3)n2)c(OC)c1 | – | 0.631 µM (active) |
| COc1ccccc1CNc1ncncc1-c1ccc2c(c1)OCO2 | – | 0.2 µM (active) |
| CCn1c2ccccc2c2cc(/C=N/n3cn[nH]c3=S)ccc21 | – | 7.08 µM (active) |
| COc1cccc(-c2nccc(NCc3cccc(C)c3)n2)c1 | – | 3.98 µM (active) |
| CC(=O)N[C@@H](CC(=O)O)C(=O)O | -13.1% [at 25.6 µM] (inactive) | – |
| COc1ccc(C(=O)N2CCC[C@@]3(CCN(CC(C)C)C3)C2)cc1 | – | 7.94 µM (active) |
| O=C(Nc1cc2ccccc2oc1=O)C1CCCCC1 | 10.7% [at 2.29 µM] (inactive) | – |
| COCC(=O)Nc1ccc(-c2cn3cccnc3n2)cc1 | -9.62% (inactive) | – |
| CCOC(=O)C1=C(O)C(Nc2nccs2)(C(F)(F)F)N=C1C (centres undefined) | – | 14.1 µM (active) |
| C=CCSc1nc(NC)c2sccc2n1 | – | 25.1 µM (active) |
| BrC(c1cccc2ccccc12)c1cccc2ccccc12 | -10.7% [at 11.4 µM] (inactive) | – |
| CC1=C(C(=O)OCc2ccccc2)C(c2cccnc2)c2c(n(C)c(=O)n(C)c2=O)N1 (centres undefined) | – | 11.2 µM (active) |
| CN(C)c1ncc2nc(-c3cccc(C#N)c3)c(=O)n(CCC#N)c2n1 | – | inactive |
| CN(C)c1ccc2nc3c(C(=O)O)cc(=O)c(O)c-3oc2c1 | -10.3% [at 11.4 µM] (inactive) | – |
| CCOC(=O)CCN1C(=O)[C@H]2[C@H]3[C@H](O)[C@H](O)C/C(=N/O[C@@H]4O[C@@H](COC(C)=O)[C@@H](OC(C)=O)[C@@H](OC(C)=O)[C@H]4OC(C)=O)[C@H]3CC[C@@H]2C1=O | -10.4% [at 11.4 µM] (inactive) | – |
| CCOC(=O)CCN1C(=O)[C@H]2[C@H]3[C@H](O)[C@H](O)C/C(=N/OC/C=C(\C)CCC=C(C)C)[C@@H]3CC[C@@H]2C1=O | -25.9% [at 11.4 µM] (inactive) | – |
